RGS7-Gao reg: modulates binding of RGS7 to human Galphao. 220,000 compounds, 0.35% hits. P09471. AID 1439. Multiplexed bead flow cytometry; actives lie on both sides. binding response (% of control), % at 10 µM; in the data active = binding response below about 49% or above about 150%; inconclusive = no clear call, values can overlap the other calls; inactive = in between;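 note: fluorescent Galphao held in activated GDP-AlF4 state binding bead-coupled RGS7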
Avidin fluor: compound fluoresces at 488/530 nm on avidin beads; compound fluorescence 488/530 nm, flow cytometry; active compounds read high; fluorescence (KMESF) at 10 µM; 220,000 compounds, 0.38% hits; in the data active = fluorescence above about 47
RGS8-Gao reg: modulates binding of RGS8 to human Galphao; response (percent of control binding), % at 10 µM; AID 1423; multiplexed bead flow cytometry; actives lie on both sides; P09471; 220,000 compounds, 0.34% hits; in the data active = response below about 60% or above about 140%; inactive = in between;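 note: Galphao activated as the GDP aluminium fluoride complex binding bead-coupled RGS8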
RGS16-Gao: modulates binding between human RGS16 and Galphao | binding response (% of control), % at 10 µM | bead-based flow cytometry RGS16-Galphao binding, fluorescence; actives lie on both sides | O15492+P09471 | 220,000 compounds, 0.38% hits;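 note: Galphao activated by GDP with aluminum fluoride before binding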
Target sequence (O15492 whole entry, looked up): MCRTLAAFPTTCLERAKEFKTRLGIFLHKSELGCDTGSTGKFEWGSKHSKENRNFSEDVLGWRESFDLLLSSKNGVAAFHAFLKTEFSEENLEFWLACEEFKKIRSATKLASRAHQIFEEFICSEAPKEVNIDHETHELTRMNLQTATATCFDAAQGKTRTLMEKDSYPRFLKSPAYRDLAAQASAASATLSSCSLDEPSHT
Target sequence (P09471 whole entry, looked up): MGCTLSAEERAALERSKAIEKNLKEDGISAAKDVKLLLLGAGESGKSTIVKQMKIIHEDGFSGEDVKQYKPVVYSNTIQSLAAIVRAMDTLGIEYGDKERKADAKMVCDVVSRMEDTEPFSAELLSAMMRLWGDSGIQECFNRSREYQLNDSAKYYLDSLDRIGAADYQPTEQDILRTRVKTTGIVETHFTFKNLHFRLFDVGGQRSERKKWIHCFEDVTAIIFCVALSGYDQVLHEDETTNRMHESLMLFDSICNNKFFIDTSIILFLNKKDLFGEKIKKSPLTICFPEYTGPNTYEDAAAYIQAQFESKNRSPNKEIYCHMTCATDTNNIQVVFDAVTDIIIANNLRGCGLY
GSH fluor: compound fluoresces at 488/530 nm on GSH beads | 190,000 compounds, 0.25% hits | GSH beads flow cytometry, compound fluorescence 488/530 nm; active compounds read high | AID 1776 | fluorescence (KMESF) at 10 µM; in the data active = fluorescence above about 89;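 note: glutathione beads carrying GST-tagged Bcl family fusion proteins plus one bare bead set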
RGS4-Gao reg: human RGS4-Galphao interaction regulation; P09471; Multiplexed bead flow cytometry, RGS4-Galphao binding; actives lie on both sides; binding response (% of control), % at 10 µM; 220,000 compounds, 0.33% hits; AID 1415; in the data active = binding response below about 49% or above about 150%; inactive = in between;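 note: fluorescent Galphao activated with aluminum fluoride binding bead-coupled RGS4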
RGS4-Gao HTS: modulates binding between human RGS4 and Galphao; AID 1504; shares compounds with RGS16-Gao; 1,600 compounds, 99% hits; multiplexed bead flow cytometry, RGS–Galpha-o binding; RGS4–Galpha-o binding response, % at 10 µM;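 note: fluorescently labeled Galpha-o bound to GDP with aluminium fluoride binding biotinylated RGS beads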
Biotin-avidin: interferes with biotinylated probe binding to avidin beads; shares compounds with RGS16-Gao; streptavidin beads, fluorescein-biotin binding, flow cytometry; inhibition, % at 10 µM; 1,700 tested, under 10 active; AID 1783;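 active = inhibition above 50%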;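 note: median green fluorescence of gated singlet beads compared with DMSO control wells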
RGS8-Gao confirm: RGS8-Galphao interaction regulation, single point confirmation. shares compounds with RGS16-Gao. binding response (% of control), % at 10 µM. 1,700 compounds, 3% hits. bead-based flow cytometry RGS8-Galphao binding, fluorescence; actives lie on both sides; in the data active = binding response below about 72% or above about 130%; inactive = in between;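 note: Galphao activated as GDP AlF4 complex before binding bead RGS8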
RGS7-Gao confirm: confirmation of regulators of human RGS7-Galphao interaction; AID 1837; response (percent of control binding), % at 10 µM; 1,700 compounds, 7.8% hits; shares compounds with RGS16-Gao; bead-based flow cytometry RGS7-Galphao binding; actives lie on both sides; in the data active = response below about 75% or above about 130%; inactive = in between;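 note: fluorescent Galphao activated with GDP and aluminum fluoride binding bead-coupled RGS7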
RGS16-Gao conf: confirmation of regulators of human RGS16-Galphao interaction; shares compounds with RGS16-Gao; bead-based flow cytometry, RGS16-Galphao binding; actives lie on both sides; response (% of control binding), % at 10 µM; 1,700 compounds, 4% hits; AID 1838; in the data active = response below about 74% or above about 130%; inactive = in between;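 note: Galphao activated as the GDP aluminium fluoride complex binding bead-coupled RGS16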
RGS4-Gao confirm: RGS4-Galphao interaction regulation, single point confirmation. RGS4-Galphao binding, multiplexed bead flow cytometry; actives lie on both sides. binding response (% of control), % at 10 µM. shares compounds with RGS16-Gao. 1,700 compounds, 4% hits. AID 1840; in the data active = binding response below about 74% or above about 130%; inactive = in between
RGS19-Gao single: confirmation of regulators of human RGS19-Galphao interaction | shares compounds with RGS16-Gao | AID 1841 | 1,700 compounds, 5% hits | bead-based flow cytometry RGS19-Galphao binding; actives lie on both sides | response (percent of control binding), % at 10 µM; in the data active = response below about 50% or above about 160%; inactive = in between
Numbers stand for hits; i = inactive; ? = inconclusive; nt = not tested or not shown; [ ] = another dose, or the depositor's remark. An excerpt weighted towards active compounds, which were near 1.2% of everything screened. Unless noted, the rule behind the calls is not given here.

SMILES	RGS7-Gao reg	Avidin fluor	RGS8-Gao reg	RGS16-Gao	GSH fluor	RGS4-Gao reg	RGS4-Gao HTS	Biotin-avidin	RGS8-Gao confirm	RGS7-Gao confirm	RGS16-Gao conf	RGS4-Gao confirm	RGS19-Gao single
CCc1nnc(NC(=O)CC(=O)Nc2ccccc2C(=O)O)s1	nt	nt	nt	nt	i	nt	nt	i	i	i	i	i	i
Cc1cc(OCC(=O)Nc2ccc(F)c(F)c2)nc(C(C)C)n1	2.3	i	34.3	-13.4	i	-21.4	nt	i	i	i	i	i	i
COc1ccc(NC(=O)CCN2CCN(S(=O)(=O)c3ccc(OC)cc3)CC2)cc1	i	i	i	i	i	i	nt	nt	nt	nt	nt	nt	nt
CCOC(=O)c1ccc(Oc2cc(C)nc(Cl)n2)cc1	?	i	i	i	nt	i	nt	nt	nt	nt	nt	nt	nt
CC(C)c1cccc(C(C)C)c1OCCCCN1CCCC1	nt	nt	nt	nt	i	nt	nt	i	i	i	i	i	i
COc1ccc(NC(=O)CSc2ncnc3c2cnn3CCc2ccccc2)cc1	0.3	i	19	-12	i	-20	nt	i	i	i	i	i	i
CCN(N=O)[C@@H](Cc1ccccc1)CN(N=O)[C@@H](Cc1ccccc1)CN(C)N=O	17.1	i	29.3	20.8	i	29.5	nt	i	i	i	i	i	i
Cn1c(C(=O)NCc2ccccc2)cc2oc3ccccc3c21	i	i	i	nt	i	i	nt	i	i	i	i	i	i
COc1ccccc1-c1nnc2n1N=C(c1ccc(O)c(O)c1)CS2	47	i	59	i	i	i	56	i	i	i	i	i	i
COc1ccc(-c2[nH]nc3c2C(c2ccccc2OC(=O)N2CCOCC2)C(C#N)=C(N)O3)cc1 (stereo not drawn)	i	i	i	i	i	i	nt	nt	nt	nt	nt	nt	nt
O=C1/C(=C/c2ccccn2)SC(=S)N1N1CCOCC1	?	i	i	i	nt	i	nt	nt	nt	nt	nt	nt	nt
COc1cc(/C=C/C(=O)OC(C)C(=O)Nc2c(C)n(C)n(-c3ccccc3)c2=O)ccc1OCC#N (stereo not drawn)	?	i	i	i	i	i	nt	nt	nt	nt	nt	nt	nt
Cc1nc(SCc2nc3ccccc3[nH]2)c2oc3ccccc3c2n1	166.7[activator]	133	i	i	i	i	128.0	nt	nt	nt	nt	nt	nt
Cc1ccc(OC(C)C(=O)N=Nc2c(O)[nH]c3ccc([N+](=O)[O-])cc23)cc1 (stereo not drawn)	i	i	i	i	i	i	nt	nt	nt	nt	nt	nt	nt
CC(C)(C)c1cc(C(=O)N/N=C/c2ccco2)n[nH]1	i	i	i	278.5[activator]	i	i	114.2	i	i	i	i	i	i
O=c1c2ccccc2sn1-c1ccc(S(=O)(=O)N2CCCC2)cc1	i	i	31	-3.0	i	i	92	i	59	i	40	i	8.6
O=C(Nc1ccc(C(=O)O)cc1)Nc1cccc([N+](=O)[O-])c1	i	i	149.5[activator]	i	i	i	121.8	i	i	i	i	i	i
O=C(c1cccs1)N1CCc2ccccc21	153[activator]	i	i	i	i	154[activator]	nt	i	i	i	i	i	i
COc1ccc2c(=O)c3c(=O)n(Cc4ccco4)c(-c4ccc(C)cc4)nc3oc2c1	i	i	i	i	i	i	nt	nt	nt	nt	nt	nt	nt
Cc1c(C)n(Cc2ccccc2)c2ccc(C(=O)OCCN(C)C)cc12	i	i	i	i	i	i	nt	nt	nt	nt	nt	nt	nt
